From PubChem
An excerpt weighted towards active compounds, which were near 1.5% of everything screened.
N-glyco inh – N-linked glycosylation inhibition; D54 ERlucT glycosylation luciferase reporter, 24 h; percent of 100 nM tunicamycin response; reporter increase, % at 12.5 µM; 360,000 tested, 0.23% active; AID 588692;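 active means mean luciferase reporter signal, scaled so untreated is 0 and the glycosylation-blocking control 100, at or above a set limit in every replicate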;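 further: luciferase carries N-glycosylation sites so blocking glycosylation raises the light; 0% = median of neutral control wells and 100% = median of 100 nM tunicamycin wells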
PvdQ inh – P. aeruginosa PvdQ acylase inhibition; purified PvdQ acylase, fluorescence plate reader; inhibition, % at 10 µM; AID 488965; 340,000 tested, 0.063% active; in the data active means inhibition above about 30%, passing the limit was not always enough;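 further: 0% = vehicle neutral wells and 100% = reference inhibitor wells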
F508del corr – correctors of CFTR F508del function in bronchial epithelial cells; CFBE cells, YFP halide quenching; stimulated with forskolin plus potentiator P3; % fluorescence drop versus neutral controls; activity (quench increase), % at 7.58 µM; 350,000 tested, 0.36% active; AID 720511;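 active means mean added fluorescence quench of at least 8% versus neutral control, with both replicates also reaching 8%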;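 further: cells transiently co-express mutant CFTR-F508del with the halide-sensitive YFP; corrector assay measuring rescue of mutant channel to the surface after 24 h compound exposure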
RAD54 branch – RAD54 (human) branch migration inhibition; Q92698; RAD54 Holliday junction branch migration, FAM/BHQ fluorescence; inhibition, % at 10.4 µM; 360,000 tested, 0.14% active; AID 602329;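 active means mean normalized replicate activity at least 40 and at least half of replicates scoring 40 or more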;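 further: 0% = median of neutral control wells and 100% = median of positive control wells; inhibitors cause a drop in the FAM fluorescence signal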
dFosB activator – enhances mouse delta FosB homodimer DNA binding; P13346; purified delta FosB, TAMRA-CDK5 oligo fluorescence polarization; percent of positive-control signal above neutral wells; activation, % at 25 µM; 340,000 tested, 0.99% active; AID 493131;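 active means mean activation above about 17%, with every replicate also reaching it, limit read from the data, passing the limit was not always enough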
Target sequence (P13346 whole entry, looked up): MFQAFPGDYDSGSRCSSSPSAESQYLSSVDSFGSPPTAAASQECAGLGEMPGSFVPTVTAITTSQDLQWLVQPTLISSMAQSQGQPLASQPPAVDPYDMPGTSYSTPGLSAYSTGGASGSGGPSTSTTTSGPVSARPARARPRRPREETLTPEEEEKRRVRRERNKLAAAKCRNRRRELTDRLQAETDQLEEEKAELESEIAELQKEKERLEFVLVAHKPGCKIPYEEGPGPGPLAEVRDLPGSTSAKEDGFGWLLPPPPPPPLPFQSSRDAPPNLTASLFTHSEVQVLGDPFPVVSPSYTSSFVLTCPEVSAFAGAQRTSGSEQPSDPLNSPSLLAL
RAD52 inh – RAD52 (human) annealing inhibition. P43351. recombinant RAD52 DNA annealing, FRET fluorescence. inhibition, % at 18.7 µM. 360,000 tested, 0.46% active;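 active means every replicate showing at least 50% inhibition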
An asterisk follows results filed as active.

Results for CC12CC[C@H]3[C@@H](CCC4(O)C[C@H](O)CCC34/C=N/NC(=O)c3ccccc3F)C1(O)CCC2C1=CC(=O)OC1 (some centres not stated) ?
N-glyco inh: 11.8; PvdQ inh: -8.7; F508del corr: 0.7; RAD54 branch: -9.4; dFosB activator: -10.2; RAD52 inh: 4.4

How did C/C=C/c1ccc(C2[C@@H]3CN(Cc4cccnc4)C[C@H]2N3)cc1 (some centres not stated) do in these assays?
F508del corr: 0.0; RAD52 inh: 58.4*

What do the screens show for `COC(=O)[C@@H]1[C@@H](CO)[C@@H]2Cn3c(ccc(C4=CCCC4)c3=O)[C@H]1N2C(=O)CC1CC1`?
F508del corr: -0.5; RAD54 branch: -2.5; RAD52 inh: -13.7

What do the screens show for `Cc1cc(/C=C2\C(=O)NC(=O)N(Cc3ccccc3)C2=O)c(C)n1C1CC1`?
N-glyco inh: -0.3; PvdQ inh: -6.6; dFosB activator: 42.9*; RAD52 inh: -44.0

Results for COc1nc(C)nc(NC(=O)NS(=O)(=O)c2ccccc2Cl)n1 ?
N-glyco inh: 3.6; PvdQ inh: -2.7; F508del corr: 13.8*; RAD54 branch: -1.9; dFosB activator: 3.9; RAD52 inh: 2.0

Results for COc1ccc(C#Cc2ccc([C@@H]3[C@@H](CO)N4CCCCN(C(=O)Cc5ccncc5)C[C@@H]34)cc2)cc1 ?
F508del corr: -1.6; RAD54 branch: -7.5; RAD52 inh: -63.0

Results for C/C=C/c1ccc(C2[C@@H]3CN(Cc4cccc(F)c4)C[C@H]2N3)cc1 (some centres not stated) ?
F508del corr: 3.1; RAD52 inh: 37.7

Results for COc1ccc(C(=O)N/N=C/C23CC[C@@H](O)CC2(O)CC[C@@H]2[C@@H]3CCC3(C)C(C4=CC(=O)OC4)CCC23O)cc1 (some centres not stated) ?
N-glyco inh: 37.7*; PvdQ inh: -5.9; F508del corr: -2.8; dFosB activator: -16.1; RAD52 inh: -7.6

Results for CC12CC[C@H]3[C@@H](CCC4(O)C[C@H](O)CCC34/C=N/NC(=O)c3ccccc3O)C1(O)CCC2C1=CC(=O)OC1 (some centres not stated) ?
N-glyco inh: 31.7*; PvdQ inh: -7.5; F508del corr: 3.5; dFosB activator: -2.9; RAD52 inh: 27.8

Results for CC1OC(OC2CC(O)C3(CO)C4C(O)CC5(C)C(C6=CC(=O)OC6)CCC5(O)C4CCC3(O)C2)C(O)C(O)C1O (configuration not stated) ?
N-glyco inh: -17.9; PvdQ inh: -16.4; F508del corr: 14.9*; RAD54 branch: 5.7; dFosB activator: -0.4; RAD52 inh: -4.0

Results for C[C@@H]1O[C@@H](O[C@H]2C[C@@H](O)[C@]3(CO)[C@H]4[C@H](O)C[C@]5(C)[C@@H](C6COC(=O)C6)CC[C@]5(O)[C@@H]4CC[C@]3(O)C2)[C@H](O)[C@H](O)[C@H]1O (some centres not stated) ?
N-glyco inh: -18.9; PvdQ inh: -10.0; F508del corr: -1.6; RAD54 branch: 4.7; dFosB activator: 5.7; RAD52 inh: -2.7

How did COC(=O)[C@H]1[C@H](CO)[C@H]2Cn3c(ccc(-c4ccncc4)c3=O)[C@@H]1N2S(=O)(=O)c1ccccc1F do in these assays?
F508del corr: 0.3; RAD54 branch: 3.3; RAD52 inh: -5.0

What do the screens show for `O=c1[nH]c(=S)n(-c2ccccc2)c(O)c1/C=N/N1CCCCC1c1cccnc1` (configuration not stated)?
N-glyco inh: 2.2; PvdQ inh: 5.3; F508del corr: 4.1; RAD54 branch: -29.6; dFosB activator: 39.1*; RAD52 inh: -392.0

Results for O=C(Cc1ccccn1)N1CCCCN2[C@H](CO)[C@H](c3ccc(-c4ccccc4F)cc3)[C@@H]2C1 ?
F508del corr: -3.0; RAD54 branch: 6.2; RAD52 inh: 5.0

Results for CCN1/C(=C\C=C\C2=[N+](CC)c3ccccc3C2(C)C)C(C)(C)c2ccccc21 ?
N-glyco inh: -6.9; PvdQ inh: -0.6; RAD54 branch: inactive; dFosB activator: 52.5*

Results for C[CH2][Hg][S]c1ccccc1C(=O)O ?
N-glyco inh: 63.2*; PvdQ inh: -4.3; F508del corr: -7.3; RAD54 branch: 2.2; dFosB activator: 2.9; RAD52 inh: -11.4

How did CC(C)COC(=O)c1ccccc1C(=O)OCC(C)C do in these assays?
N-glyco inh: -1.4; PvdQ inh: -1.5; F508del corr: -1.6; RAD54 branch: 1.0; dFosB activator: -0.3; RAD52 inh: -5.0

How did COc1cc2c(cc1C=O)OCO2 do in these assays?
N-glyco inh: 3.2; PvdQ inh: 15.3; F508del corr: -2.5; dFosB activator: -3.8; RAD52 inh: -10.6

How did COC(=O)C[C@@H]1CC[C@H]2NC[C@@H](O)COC[C@@H]2O1 do in these assays?
F508del corr: -1.3; RAD54 branch: -5.0

What do the screens show for `Nc1nonc1C(=O)N/N=C/c1ccc([N+](=O)[O-])o1`?
N-glyco inh: 29.8*; PvdQ inh: 8.9; dFosB activator: -5.9

What do the screens show for `CC1CCCN(c2ccc(C(=O)N3CCC4(CC3)OCCO4)cc2[N+](=O)[O-])C1` (configuration not stated)?
N-glyco inh: 0.9; PvdQ inh: -10.6; F508del corr: -0.6; RAD54 branch: 0.1; dFosB activator: -5.7; RAD52 inh: -8.8

What do the screens show for `CCOC(=O)C1CCCN(c2ccc([N+](=O)[O-])c3nonc23)C1` (configuration not stated)?
N-glyco inh: 2.0; PvdQ inh: 3.4; F508del corr: 14.5*; dFosB activator: -97.3; RAD52 inh: inactive

Results for COC(=O)[C@H]1[C@H](CO)[C@H]2Cn3c(ccc(/C=C/c4ccccc4)c3=O)[C@@H]1N2C(=O)C1CCC1 ?
F508del corr: -2.8; RAD54 branch: -3.8; RAD52 inh: 5.9

What do the screens show for `CC[n+]1c(-c2ccccc2)c2cc(N)ccc2c2ccc(N)cc21`?
N-glyco inh: -14.0; PvdQ inh: -18.0; F508del corr: 10.0*; dFosB activator: 7.9; RAD52 inh: -49.6

What do the screens show for `C=C1C(=O)O[C@@H]2C[C@@H](C)[C@@H]3C=CC(=O)[C@@]3(C)[C@@H](O)[C@H]12`?
N-glyco inh: -22.4; PvdQ inh: 2.7; F508del corr: 12.9*; RAD54 branch: 7.7; dFosB activator: 1.2; RAD52 inh: -3.1

What do the screens show for `S=C=Nc1cccc(C2(N3CCCCC3)CCCCC2)c1`?
N-glyco inh: -2.5; PvdQ inh: 12.9; F508del corr: -0.9; RAD54 branch: -13.4; dFosB activator: -4.0; RAD52 inh: 84.2*
